# A selection: hits, their analogues and other compounds. The true share with any hit is near 12%.
# HP1b binding inh – HTS for Inhibitors of HP1-beta Chromodomain Interactions with Methylated Histone Tails | AlphaScreen HP1-beta / biotin-H3K9me3 peptide binding | Potency, µM (doses to about 114 µM), without a hit: at the top dose activity change, negative = inhibition, actives largely listed as inhibitors | 0.56% of 390,000 active | AID 540317, 2011; note: nearly all actives have a fitted effect of over 70% in size
#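 Compound inhibition of the preformed complex between 50 nM HP1-beta and 50 nM biotinylated H3K9me3 peptide was read by AlphaScreen. Buffer was PBS pH 7.4 with 0.01% Tween-20. Incubations ran 30 min at room temperature, with 10 ug/mL donor/acceptor beads.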
# PLK1 PBD block – qHTS for Inhibitors of PLK1-PDB (polo-like kinase 1 - polo-box domain): Primary Screen; Potency, µM, without a hit: max response, negative = inhibition, usual class: inhibitors; Serine/threonine-protein kinase PLK1 (Homo sapiens), P53350; Plk1 PBD binding of FITC phosphopeptide, fluorescence polarization; 2.8% of 360,000 active; AID 720504, 2013; note: series mostly up to about 57 µM; % is set by controls: 0 for no effect and ±100 for the full control effect; nearly all actives have a fitted effect of over 65% in size
# JMJD2A Tudor – qHTS Assay for Inhibitors of JMJD2A-Tudor Domain; AlphaScreen JMJD2A-Tudor / H3K4me3 peptide binding; 4.4% of 390,000 active; Potency, µM (doses to about 114 µM), for the others: at the highest dose activity change, negative = inhibition, most hits filed as inhibitors; note: % is set by controls: 0 for no effect and ±100 for the full control effect; nearly all actives have a fitted effect of over 50% in size
# G9a inh – qHTS Assay for Inhibitors of Histone Lysine Methyltransferase G9a. Potency, µM (titrated, usually from 102 µM), without a hit: at the highest dose activity, negative = inhibition, usual class: inhibitors. Histone-lysine N-methyltransferase EHMT2 (Homo sapiens), Q96KQ7. G9a H3K9 monomethylation, AlphaScreen, 2 h. AID 504332, 2011. 8.8% of 350,000 active; note: % is set by controls: 0 for no effect and ±100 for the full control effect; nearly all actives have a fitted effect of over 75% in size
#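 Signal arises when biotinylated H3K9 peptide, once monomethylated, bridges streptavidin donor and antibody-captured acceptor beads. Enzyme at 20 nM was preincubated 15 min with test compounds; peptide 500 nM and SAM 20 uM then reacted for 2 h.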
# Sfp inh – qHTS Assay for Inhibitors of Bacillus subtilis Sfp phosphopantetheinyl transferase (PPTase); 4'-phosphopantetheinyl transferase ffp (Bacillus subtilis), Q9F4F7; Biochemical Sfp PPTase activity, qHTS; Potency, µM, for inactives: largest response in the series, negative = inhibition, usual class: inhibitors; 3.5% of 310,000 active; AID 1490, 2009;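 note: the enzyme is Sfp with the accession as filed and its product quenches rhodamine fluorescence; 0% = enzyme reaction without inhibitor and -100% = no enzyme wells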
#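 Fluorescence-quenching assay: 15 nM Sfp-PPTase preincubated 15 min at room temperature with compound, then 5 uM rhodamine-CoA and 12.5 uM BHQ-2-labelled YbbR peptide added. Fluorescence (ex 525/em 598 nm) read at start and after 30 min; difference gives rate.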
# BAZ2B inh – qHTS Assay for Inhibitors of BAZ2B | Potency, µM (highest dose often 114 µM), for the others: top-dose activity change, negative = inhibition, actives largely listed as inhibitors | 4.4% of 360,000 active | AlphaScreen BAZ2B-H3K14Ac peptide displacement | Bromodomain adjacent to zinc finger domain protein 2B (Homo sapiens), Q9UIF8; note: % is set by controls: 0 for no effect and ±100 for the full control effect; nearly all actives have a fitted effect of over 60% in size
#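 In this displacement format the biotinylated H3(5-23) peptide acetylated at Lys14 serves as ligand at 50 nM, with BAZ2B at 50 nM in PBS pH 7.4 containing 0.01% Tween-20. Donor and acceptor beads are 10 ug/mL final.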
# * = called active by the depositor; ? = inconclusive; . = not tested or not shown; [ ] = another dose, or the depositor's remark. Calls come from the whole dose curve; as a rule, active = well fitted curve in the direction sought with a large enough effect; inconclusive = small, poorly fitted or top-dose-only effect, or another doubt; inactive = no such curve, though single readings can be large; an effect the other way counts as inactive or inconclusive. Potency is the fitted concentration of half-maximal effect.
SMILES,HP1b binding inh,PLK1 PBD block,JMJD2A Tudor,G9a inh,Sfp inh,BAZ2B inh
CSCCC(NC(=O)c1ccccc1Cl)C(=O)Nc1ccncc1 (configuration not stated),20.9%,-0.8%,-13.8%,39.8µM*,.,8.8%
COc1ccccc1NC(=O)Nc1ccc(N2CCOCC2)cc1,-1.2%,-7.5%,?,31.6µM*,-0.7%,-23.9%
CC(C)(C)C1CCc2onc(C(=O)Nc3sc4c(c3C#N)CCCC4)c2C1 (configuration not stated),-18.4%,.,-25.9%,2.82µM*,.,-17.8%
C=CCn1c(-c2cccc(OC)c2OC)n[nH]c1=S,31.5%,-1.3%,7.94µM*,20µM*,14.9%,-28.9%
O=C(COc1ccc(OCc2ccccc2)cc1)NN=C1CCCC1,-10.2%,-5.6%,9.2%,24.9%,5.6%,-26.2%
Cc1nn(-c2ccc(N3CCCC3)nn2)c(C)c1CCC(=O)N1CCN(c2ccccc2F)CC1,3.7%,.,-25.0%,11.9%[59 µM],.,-25.9%
CN(C)CCCn1c2c(c(SCC(=O)Nc3nccs3)nc1=O)CCC2,16.7%,-5.9%,-4.8%,-22.1%,.,4.5%
COc1cc(-c2nc3cnccn3c2Nc2c(C)cccc2C)ccc1O,25.4%,-6.6%,-5.2%,-4.9%[2.33 µM],-18.1%,3.4%
CC1CCC/C(=C\Nc2ccc3c(c2)OCO3)C1=O (configuration not stated),-10.4%,-19.3%,100µM*,8.91µM*,?,?
Cc1nnc(SC(C)C(=O)Nc2ccc(Cl)cn2)n1Cc1ccccc1 (configuration not stated),51.9%,-9.2%,-5.8%,4.7%,8.1%,9.5%
O=C(NCCC(=O)N1CCN(S(=O)(=O)c2ccc(F)cc2)CC1)Nc1ccccc1,14.6%,-12.1%,-1.7%,-9.8%[12.7 µM],.,8.5%
C#CCCCO/N=C1/[C@H]2O[C@@H]2[C@@H](O)[C@H]2[C@H]1CCn1c(=O)n([C@@H](CC)c3ccccc3)c(=O)n12,.,.,.,.,8.3%,.
Cc1ccc(S(=O)(=O)NCCc2csc(-c3cccc(F)c3)n2)cc1,31.8%[57 µM],.,-2.2%,1.3%[59 µM],.,24.8%
Cc1ccc(S(=O)(=O)NCCOC(=O)Nc2sc(=S)n(C)c2C)cc1,?,?,-9.4%,31.6µM*,56.2µM*,?
CC(C)Oc1ccccc1C1CC(=O)Nc2cc3c(cc21)OCO3 (configuration not stated),-38.7%,-1.6%,56.2µM*,?,3.2%,?
CC(OC(=O)CCOc1ccccc1)C(=O)NC1CC1 (configuration not stated),32.1%,-2.6%,-2.8%,14.0%[0.501 µM],.,-3.8%
CCOc1ccc(N(CC(=O)O)S(=O)(=O)c2ccc(F)cc2)cc1,59.5%,-17.4%,17.8%[11.4 µM],-29.8%,0.3%,4.2%
CC1(C)c2ssc(=S)c2-c2ccccc2N1C(=O)CSC1=NCCS1,?,-15.3%,8.91µM*,25.1µM*,-4.3%,25.1µM*
Cc1cc(SCC(=O)c2ccccc2)nc(C)n1,38.5%,-11.1%,-6.2%,50.1µM*,3.6%,9.1%
NC(=O)CC(NC(=O)Cc1ccc(Br)cc1)c1ccc(N2CCC(N3CCCCC3)CC2)c([N+](=O)[O-])c1 (configuration not stated),25.3%,-0.2%,-20.3%,56.2µM*,13.7%,-34.0%
COc1ccc(C(=O)CSc2cc(C)[nH]c(=O)n2)cc1,-13.5%,-27.3%,?,?,-6.4%,50.1µM*
CCC(Cc1ccccc1)NC(=O)C1CCN(S(=O)(=O)c2ccc3c(c2)CC(C)N3C(C)=O)CC1 (configuration not stated),44.8%,-6.4%,-5.5%,.,6.7%,9.9%
COc1ccc(C2/C(=C(/O)c3ccc(S(=O)(=O)N4CCOCC4)cc3)C(=O)C(=O)N2CCN2CCOCC2)cc1 (configuration not stated),-4.1%,-4.1%,-11.0%,50.1µM*,9.0%,?
CN(C)c1ccc(/C=N\NC(=O)c2csnn2)cc1,27.1%,-9.8%,-5.5%[57.1 µM],3.4%[0.0925 µM],39.8µM*,7.6%
CCN(CC(=O)Nc1ccc(OC)cc1)C(=O)c1ccc2c(c1)NC(=O)CS2,-5.1%,-13.3%,-16.3%,44.7µM*,.,5.2%
SMILES,HP1b binding inh,PLK1 PBD block,JMJD2A Tudor,G9a inh,Sfp inh,BAZ2B inh
CC(C)C(Cl)=NOC(=O)Nc1ccc(S(N)(=O)=O)cc1,-29.2%,8.44µM*,-7.6%,.,.,.
Cc1cc(N2CCN(C)CC2)ccc1NC(=O)c1cccc(S(=O)(=O)N2CCc3ccccc3C2)c1,?,-2.5%,-35.0%,28.2µM*,-17.9%,?
C/C(=N\NC(N)=O)C1(C)CCCCC1,22.8%,0.4%,-2.2%,13.9%,13.0%,9.5%
CCC(C)N(C(=O)CSc1ncnc2sccc12)C1CCS(=O)(=O)C1 (configuration not stated),53.3%,-1.3%,11.1%,1.1%[12.7 µM],.,-0.8%
CCN1CCCC1CNCC(O)COc1ccc(C(C)(C)C)cc1C (configuration not stated),7.5%,?,1.58µM*,?,-35.4%,?
Cc1c(CNC(C)CCc2ccccc2)c(C(=O)O)c(C)n1Cc1ccc(F)cc1Cl (configuration not stated),25.5%,.,-22.5%,-1.2%[59 µM],.,-23.0%
S=C(NCCc1ccccc1)NCc1cccs1,12.6%,-15.2%,-8.7%,24.9%[59 µM],-13.7%,17.2%
Cc1ccc(S(=O)(=O)N2CCN(CC(=O)NCC3(N4CCOCC4)CCCCC3)CC2)cc1,10.7%,-5.4%,-19.3%,44.7µM*,.,-1.9%
CCc1nn2c(=O)cc(COc3ccc(/C=C4\C(=N)N5N=C(CC(C)C)SC5=NC4=O)cc3)nc2s1,8.9%,?,44.7µM*,15.0%[59 µM],-4.4%,?
C[C@H]1c2cccc(O)c2C(O)=C2C(=O)C3(O)C(O)=C(C(N)=O)C(=O)[C@@H](N(C)C)[C@@H]3[C@@H](O)[C@@H]21 (some centres not stated),29.6%,-1.1%,22.4µM*,5.01µM*,.,8.91µM*
CCc1ccccc1N(C(=O)c1snc(C(N)=O)c1N)C(C(=O)NCC1CCCO1)c1c[nH]c2ccccc12 (configuration not stated),25.7%,1.7%,-9.6%,8.2%,-1.7%,-1.3%
CN1CCN(c2ccccc2NC(=O)c2ccc(N3CCCCC3)c([N+](=O)[O-])c2)CC1,?,-5.4%,50.1µM*,?,?,39.8µM*
COCCCN1CC23C=CC(O2)C(C(=O)O)C3C1=O (configuration not stated),?,26.7µM*,?,?,-1.4%,0.8%
COc1ccc(CNC(=S)Nc2cc(C)ccc2C)cc1,-22.1%,?,-16.8%,?,3.8%,-9.4%
CN(C)c1ccc(C2C=C(c3ccccc3)Nc3nnnn32)cc1 (configuration not stated),35.6%,.,-10.0%,?,.,4.8%
O=C(O)c1ccc(/C=N/Nc2ccc(F)cc2F)cc1,5.9%,-18.1%,-29.4%,35.5µM*,7.1%,-21.9%
COC(=O)c1ccc(NC(=O)CC2C(=O)N(c3cccc(OC)c3)C(=O)N2C(C)C)cc1 (configuration not stated),29.4%,.,5.9%,?,.,-20.9%
O=C(NCCN1C(=O)S/C(=C/c2cccnc2)C1=O)c1ccc(S(=O)(=O)N2CCCC2)cc1,3.3%,-7.8%,-19.3%,.,.,.
Cc1ccc(S(C)(=O)=O)cc1C(=O)Nc1ccc(S(=O)(=O)Nc2nccs2)cc1,4.4%,-17.8%,-13.2%,23.1%[12.7 µM],.,-35.1%

# Screening data: PubChem, National Center for Advancing Translational Sciences (NCATS)
